Source: PubChem BioAssay (several laboratories)
The list is not random: actives were taken first. Their share in the collection is about 1.5%.
TLR9-MyD88 block – inhibitors of TLR9-MyD88 association in cells, primary screen, cell-based, CHO, BLA complementation, fluorescence | CCF4 FRET ratio | inhibition, % at 4.98 µM | 0.21% of 340,000 active | AID 504734, 2011;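 active = inhibition above the mean over all tested compounds plus 3 SD, cut at about 21% in these data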
Myeloid diff 2 – induction of myeloid progenitor differentiation, primary screen, cell-based, flow cytometry, MLPCN library | AID 624256, 2012 | calls only at 10 µM | 1% of 360,000 active | ER-HoxA9 myeloid progenitors, lysozyme-GFP differentiation;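 active = normalized GFP-positive differentiation at or above the plate's own cutoff, the solvent-only control mean plus 3 SD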;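 note: cells exposed to compound for four days before flow analysis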
NOD2-RIPK2 inh – NOD2-RIPK2 binding disruptors in cells, primary screen, fluorescence, CHO cells, BLA complementation; Receptor-interacting serine/threonine-protein kinase 2 (Homo sapiens), O43353; CCF4 ratio; inhibition, % at 4.98 µM; 0.38% of 360,000 active; AID 624267, 2012; in the data active = inhibition above about 21%
TLR4-MyD88 BLA – inhibitors of TLR4-MyD88 association in cells, primary screen, cell-based, HeLa CL3-4, BLA complementation, FRET ratio. Toll-like receptor 4 (Homo sapiens) + Myeloid differentiation primary response protein …. HeLa CL3-4 TLR4/MyD88 BLA complementation. inhibition, % at 8.4 µM. 0.18% of 200,000 active; in the data active = inhibition above about 25%
Calls only; . = inactive; / = not tested or not shown; + = active, no number.

SMILES | TLR9-MyD88 block | Myeloid diff 2 | NOD2-RIPK2 inh | TLR4-MyD88 BLA
CCC(=O)Nc1ccc(SC#N)cc1C | . | . | . | .
O=c1[nH]nc(Cc2ccccc2)c2ccccc12 | . | . | . | .
CN(C)S(=O)(=O)c1ccc(N2C(=O)CC2(/C=C/c2ccccc2)C(=O)NC2CCCC2)cc1 (stereo not given) | . | . | . | .
C[C@@]12C(=O)N(c3cccc(F)c3)C(=O)N1[C@H](c1ccc(Cl)cc1)[C@@H]1C(=O)N(C3CCCCC3)C(=O)[C@@H]12 | . | . | . | /
CN(Cc1ccccc1)C(=O)[C@@H]1CCCN1 | / | . | . | /
CCOC(=O)[C@]12CCCC=C1N(Cc1ccccc1)C(=O)[C@H](CC(=O)N1CCN(C(=O)C3CC3)CC1)C2 | / | . | . | /
C[C@@H]1CN([C@H](C)CO)C(=O)CCCn2cc(nn2)CO[C@H]1CN(C)C(=O)Nc1cccc(Oc2ccccn2)c1 | . | . | . | /
CCCc1c(Cc2cccc(F)c2)ncn1Cc1cccc(-c2ccccc2)c1 | / | + | . | /
Cc1cc(C(C)(C)C)oc1C(=O)N(CC(=O)NC1CCCC1)Cc1ccccc1 | . | . | . | .
CCN1C(=O)[C@@H]2Cc3c([nH]c4ccccc34)C(c3ccc(OC)cc3)N2C1=S (stereo not given in full) | . | + | . | /
Cc1ccc2nc(C)c(Cl)c(=O)n2c1 | . | . | . | .
Cc1c(C(=O)Nc2ccccc2)cn2c(nc3ccccc32)c1C#N | . | . | . | .
COc1ccc(/C=C2\SC(=S)N(CCC(=O)N3CCCCC3)C2=O)cc1 | . | + | . | /
CCOc1ccc2ccccc2c1C(=O)N1CCN(c2ccccc2)CC1 | . | + | . | .
CCOC(=O)CN1C(=O)C2(OCCCO2)c2ccccc21 | . | . | . | .
O=C(CNC(=O)c1ccccc1F)NNC(=O)c1ccccc1O | . | + | . | /
COc1ccc(C2C(C(=O)c3ccco3)=C(O)C(=O)N2CCc2ccccc2)cc1OC (stereo not given) | . | + | . | .
O=C(O)c1cc(-c2ccc(/C=C3/SC(=S)N(Cc4ccccc4)C3=O)o2)ccc1Cl | . | + | . | .
O=C(NC(=S)NNC(=O)c1cnccn1)c1ccc(Cl)cc1 | . | + | . | /
COc1ccc(-n2nc(C(=O)NCC(=O)NC(C)C)c3ccccc3c2=O)cc1 | . | + | . | /
CCOc1ccc(/C=C2\SC(=S)N(CCC(=O)Nc3ccccc3C(=O)O)C2=O)cc1 | . | + | . | /
CCCCCCCCN1C(=O)[C@H](CC(=O)N2CCN(C(=O)OCC)CC2)C[C@@]2(C(=O)OC)CC(C)(C)CC=C12 | / | . | . | /
C=CCSc1nc(N)c(C#N)c(-c2ccc(C)cc2)c1C#N | . | + | . | .
Cc1ccccc1C(=O)NCC(=O)OCC(=O)NNC(=O)c1ccccc1F | . | . | . | /
CC(=O)Nc1ccc(C(=O)N2CCCC(c3cc(C(=O)NCc4cccnc4)no3)C2)cc1 (stereo not given) | / | . | . | /
SMILES | TLR9-MyD88 block | Myeloid diff 2 | NOD2-RIPK2 inh | TLR4-MyD88 BLA
CC(/C=C/c1ccc(N(C)C)cc1)=N\N=C(/N)SC1CC(=O)N(c2ccc(C(=O)O)cc2)C1=O (stereo not given) | . | + | . | .
Cc1nc2ccc(C(=O)N(C)Cc3ccco3)cn2c1N(C)CC1CCCCC1 | / | . | . | /
Cc1nnc(N2C(=O)C(O)=C(C(=O)c3ccco3)C2c2ccc(C(C)(C)C)cc2)s1 (stereo not given) | . | + | . | .
CCN(c1ccccc1)S(=O)(=O)c1cc(C(=O)Nc2ccc(F)c(F)c2)ccc1F | . | + | . | .
COc1cnc(-c2ccccn2)nc1N(C)C | . | + | . | .
N#Cc1c(N2CCN(C(=O)c3ccccc3)CC2)nc(-c2ccccc2)c2c1CCCC2 | . | . | . | .
Cc1ccc(F)cc1-c1cc2nc(NCCCN(C)C)n(C)c(=O)c2s1 | / | . | . | /
